# CYP2C9 inh: blocks human cytochrome P450 2C9; P11712; CYP2C9 Supersomes, luciferin-H conversion, luminescence; inhibition, % at 5 µM; 20% of 96,000 active; AID 777;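 active means blocking of liver enzyme CYP2C9 beyond about 50% at 5 µM, limit read from the data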
# PostGolgi ctrl: yeast control strain growth, post-Golgi counter-screen | efflux-deficient yeast background strain, growth absorbance A615, 16 h | 5% of 98,000 active | inhibition, % at 10 µM | AID 738
# PostGolgi yeast: growth inhibition of a yeast mutant, post-Golgi transport screen; post-Golgi transport phenotypic cell assay; inhibition, % at 10 µM; 0.9% of 98,000 active; AID 739;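 further: yeast cells grown in 1536-well plates; yeast grown about 18 h at 30C before absorbance read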
# CYP2C19 inh: human CYP2C19 inhibition; CYP2C19 Supersomes, luciferin-H EGE luminescence, 30 min; inhibition, % at 5 µM; 21% of 96,000 active;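 active means CYP2C19 inhibition above a set limit at 5 µM in the primary screen, cut at about 50% in these data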;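 further: plate controls were negative control wells for no effect and 2.5 mM tranylcypromine positive control for full effect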
# Target sequence (P33261 whole entry, looked up): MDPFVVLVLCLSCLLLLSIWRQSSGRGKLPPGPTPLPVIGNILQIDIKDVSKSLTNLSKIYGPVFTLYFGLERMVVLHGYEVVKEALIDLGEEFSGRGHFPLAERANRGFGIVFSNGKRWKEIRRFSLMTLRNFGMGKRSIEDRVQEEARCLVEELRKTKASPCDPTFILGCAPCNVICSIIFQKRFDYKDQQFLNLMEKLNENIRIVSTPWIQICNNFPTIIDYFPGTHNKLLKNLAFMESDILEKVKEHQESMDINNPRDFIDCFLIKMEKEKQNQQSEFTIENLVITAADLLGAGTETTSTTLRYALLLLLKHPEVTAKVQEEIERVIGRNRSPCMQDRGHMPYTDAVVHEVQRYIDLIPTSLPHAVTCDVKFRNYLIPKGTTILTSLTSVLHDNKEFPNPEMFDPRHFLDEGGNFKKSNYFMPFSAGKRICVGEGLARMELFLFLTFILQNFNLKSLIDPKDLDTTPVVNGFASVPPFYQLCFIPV
# CYP2C9 act: activators of human CYP2C9. P11712. recombinant CYP2C9, luciferin-H conversion, luminescence; active compounds read high; factor 1 = untreated enzyme, 0 = blocked. activation factor at 5 µM. 1.4% of 96,000 active. AID 1024;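 active means activation factor of 2 or more for CYP2C9 at a 5 µM dose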;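 further: 0 = sulfaphenazole-blocked wells and 1 = vehicle-only wells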
# CYP2C19 activ: increases human CYP2C19 enzyme activity | P33261 | recombinant CYP2C19, luciferin-H EGE luminescence; active compounds read high; 0 = fully inhibited enzyme, 1 = untreated enzyme | activation factor at 5 µM | 96,000 tested, under 10 active;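 active means activation factor of at least 2 at 5 µM in the primary screen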;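 further: 0 = wells with 2.5 mM tranylcypromine and 1 = vehicle-only wells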
# An asterisk follows results filed as active; · = no result given. In the library only some 32% were active in any assay of this set; here they are far more common. Unless noted, no stated cut-off is given here; in the data, active means inhibition above about 30%; inactive means the rest.
SMILES,CYP2C9 inh,PostGolgi ctrl,PostGolgi yeast,CYP2C19 inh,CYP2C9 act,CYP2C19 activ
O=C(CN1CCCC1)Nc1ccc(NC(=O)Nc2ccccc2)cc1,-12,4,10,-14,1.1,1.1
COc1ccc(Cn2c(SC)nc3ccccc32)cc1[N+](=O)[O-],28,11,-2,22,0.7,0.8
CCOc1cc(CNc2ccc3c(c2)OCCO3)cc(Br)c1OCC(N)=O,86*,1,-5,53*,0.1,0.5
O=c1c2c3n(c(=S)nc2[nH]n1-c1ccccc1)CCCCC3,-10,62*,7,-18,1.1,1.2
CC1(C)NC(=O)N(CCCOc2ccccc2Br)C1=O,57*,12,2,89*,0.4,0.1
O=C(OC(C(=O)NC1CCCCC1)c1ccccn1)c1cccs1 (configuration not stated),6,-2,4,19,0.9,0.8
Cc1cc(C)c(NC2=NCC(=O)N2C2CCCCC2)c(C)c1,85*,11,-2,90*,0.2,0.1
CC(=O)c1cccc(S(=O)(=O)N(CCCO)Cc2cc3ccc(C)cc3[nH]c2=O)c1,71*,-1,23,0,0.3,1
N#CC1=C(SCC(=O)c2cc3ccccc3oc2=O)NC(=O)C(C#N)C12CCCC2 (configuration not stated),88*,8,9,52*,0.1,0.5
COc1cc(C(=O)OCC(=O)NC2CCCC2)cc(NC(=O)c2ccco2)c1OC,73*,7,-5,78*,0.3,0.2
COc1ccc(-c2cc(N)n(S(=O)(=O)c3ccc(C)cc3)n2)c(OC)c1,41,10,-9,11,0.6,0.9
Cc1ccc(C)c(N(CC(=O)NC2CCCC2)C(=O)c2oc(C(C)(C)C)cc2C)c1,26,12,-4,26,0.7,0.7
CNc1ccccc1-n1ccc(-c2ccccc2)n1,29,0,-9,72*,0.7,0.3
C=C(C)CSc1nc2ncc(Cl)cc2[nH]1,38,-1,-2,4,0.6,1
CC(C)CNS(=O)(=O)c1ccc(S(=O)(=O)N2CCCN(Cc3ccccc3)C2)cc1,28,-3,5,50*,0.7,0.5
COC(CNc1cc(=O)oc2ccccc12)OC,4,6,19,13,1,0.9
CCOC(=O)Cn1c(=O)sc2ccccc21,4,0,4,47,1,0.5
c1ccc(Cn2ccnc2-c2ccco2)cc1,-7,10,-8,7,1.1,0.9
Cc1cc(NC(=O)COc2ccc(Cl)cc2Cl)n(-c2ccccc2)n1,34,15,-8,71*,0.7,0.3
COCCNC(=O)CNS(=O)(=O)c1ccc2nc(C)sc2c1,-5,2,-4,-5,1.1,1
Cc1cccc(NC(=O)CSc2nnc(-c3ccccc3Br)o2)c1C,14,-3,-6,37,0.9,0.6
O=C(CN(CCc1ccccc1)C(=O)CNS(=O)(=O)c1ccc(F)cc1)NCC1CCCO1 (configuration not stated),6,6,-1,40,0.9,0.6
CCc1ccc(OCC(O)CN2CCN(c3ccccc3)CC2)cc1 (configuration not stated),16,33*,7,67*,0.8,0.3
O=C(COC(=O)c1cccnc1Cl)c1ccccc1,-1,32*,·,27,1,0.7
Cc1ccc(-c2csc3ncn(-n4c(C)ccc4C)c(=O)c23)o1,47,4,-1,87*,0.5,0.1
SMILES,CYP2C9 inh,PostGolgi ctrl,PostGolgi yeast,CYP2C19 inh,CYP2C9 act,CYP2C19 activ
COc1cc(O)c2c(c1)OC(C)(C)CC2=O,-8,-4,-8,5,1.1,1
CCn1nc(NS(=O)(=O)c2ccccc2)c2cc3cccc(C)c3nc21,79*,2,5,9,0.2,0.9
COc1ccc(C2OC(=O)CC2C(=O)NC2CCCCCC2)cc1OC (configuration not stated),21,2,-14,10,0.8,0.9
CCOC(=O)N1CCN(C(=O)c2ccc(CS(=O)(=O)c3ccc(OC)cc3)o2)CC1,71*,-1,-2,-10,0.3,1.1
O=C(Nc1ccc2oc(-c3ccccc3)nc2c1)c1ccc2c(c1)OCCO2,66*,17,-1,53*,0.3,0.5
CCOc1ccccc1C(=O)Nc1ccccc1O,-469,17,0,27,5.7*,0.7
CCN(CCCNC(=O)CCc1nc(-c2ccc(OC)cc2)no1)c1cccc(C)c1,87*,29,-3,93*,0.1,0.1
O=C(Cn1nc(-c2ccccc2)c2ccccc2c1=O)Nc1ccc2c(c1)nc1n2CCOC1,44,-1,-7,6,0.6,0.9
COc1ccc(Cn2nnnc2C(c2cccnc2)N2CCN(c3ccc(O)cc3)CC2)cc1 (configuration not stated),45,-6,-15,28,0.5,0.7
CCSc1cc(C2C(C#N)=C(N)OC(C)=C2C(=O)OC)c(C)o1 (configuration not stated),81*,12,-2,90*,0.2,0.1
Cc1ccccc1Nc1nc(-c2sc(NC(=O)c3ccco3)nc2C)cs1,30,1,-1,29,0.7,0.7
CC(OC(=O)c1cc2sccc2n1C)C(=O)NCCc1ccccc1 (configuration not stated),83*,27,-6,52*,0.2,0.5
CC(C)Cc1nc(N2CCN(C(=O)c3ccco3)CC2)c(C#N)c2c1CCC2,98*,14,1,99*,0,0
CCCCn1c(=O)c(C(=O)c2ccccc2)nc2ccccc21,-15,5,-1,46,1.1,0.5
Cc1ccnc(Sc2ncccc2[N+](=O)[O-])n1,-46,10,6,-14,1.5,1.1
Cc1cc(C2C(C#N)=C(N)OC3=C2C(=O)CCC3)c(C)s1 (configuration not stated),22,15,9,51*,0.8,0.5
CCOC(=O)C1CCN(Cc2c(F)cccc2Cl)CC1,17,-7,-2,18,0.8,0.8
COC(=O)c1sc2nc(N3CCCCC3)c3c(c2c1N)CCCC3,72*,25,2,37,0.3,0.6
CN(C)c1nc(NCc2ccccc2)nc(N/N=C/c2ccc(Cl)cc2Cl)n1,14,7,5,8,0.9,0.9
COc1cc(C(=O)NCCc2cn3ccc(C)cc3n2)cc(OC)c1OC,0,11,-8,20,1,0.8
C=CCn1c(SCc2c(C)noc2C)nc2cc(C(=O)O)ccc2c1=O,·,3,-2,·,·,·

# Assay outcomes (PubChem)
